Among the data in PubChem BioAssay (Tox21) are Potency values, retold here.

Results filed as inconclusive are left out. Activity calls are given as the source filed them. Calls come from the whole dose curve; as a rule, active = well fitted curve in the direction sought with a large enough effect in the repeat runs; inconclusive = weak or mixed curves; inactive = no such curve, though single readings can be large; an effect the other way counts as inactive or inconclusive.

The target in test [1] is Cytochrome P450 2C9 (Homo sapiens) (UniProt P11712). Nature of the test: Cytochrome P450 Family 2 Subfamily C Member 9 (CYP2C9) small molecule antagonists: luciferase reporter qHTS assay (AID 1671198). Note: nearly all actives have a fitted effect of over 50% in size. Note: potency is the fitted concentration of half-maximal effect. The settings on record: P450-Glo CYP2C9 enzyme assay, luciferin luminescence; series mostly up to 53 µM. In short, it runs like this: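 P450-Glo proluciferin substrate with CYP2C9 enzyme; 10 min RT preincubation, then NADPH regeneration 1 h at 37C; luciferin detection reagent 20 min RT, luminescence in relative luminescence units.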
Sequence of Cytochrome P450 2C9 (Homo sapiens) (P11712 whole entry, looked up): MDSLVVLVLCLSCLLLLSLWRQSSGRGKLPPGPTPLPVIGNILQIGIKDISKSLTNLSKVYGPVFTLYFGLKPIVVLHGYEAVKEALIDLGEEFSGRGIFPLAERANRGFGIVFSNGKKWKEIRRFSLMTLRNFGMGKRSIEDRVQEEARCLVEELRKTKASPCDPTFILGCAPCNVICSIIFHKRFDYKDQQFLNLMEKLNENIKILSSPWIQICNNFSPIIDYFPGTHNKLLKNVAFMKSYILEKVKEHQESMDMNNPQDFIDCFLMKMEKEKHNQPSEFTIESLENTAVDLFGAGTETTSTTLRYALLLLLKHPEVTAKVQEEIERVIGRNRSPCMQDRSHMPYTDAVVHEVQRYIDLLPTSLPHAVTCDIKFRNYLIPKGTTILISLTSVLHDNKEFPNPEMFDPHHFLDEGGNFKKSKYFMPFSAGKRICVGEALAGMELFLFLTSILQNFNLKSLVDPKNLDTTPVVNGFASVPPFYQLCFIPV

Test [2] concerns the target Voltage-gated inwardly rectifying potassium channel KCNH2 (Homo sapiens) (UniProt Q12809). Nature of the test: Human Ether-a-go-go-Related Gene (hERG) channel small molecule antagonists: fluorescence cell-based qHTS assay (AID 1671200). Note: nearly all actives have a fitted effect of over 50% in size. Note: potency is the fitted concentration of half-maximal effect. The settings on record: hERG-U2OS cells, FluxOR thallium flux fluorescence; series mostly up to 76.8 µM. In short, it runs like this:
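First, 1000 cells per well are seeded and cultured overnight at 37 C. Next, FluxOR II dye is loaded for 1 h at room temperature, protected from light. After 10 more minutes, stimulus is added and fluorescence is read.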

The target in test [3] is Cytochrome P450 3A4 (Homo sapiens) (UniProt P08684). Nature of the test: Cytochrome P450 Family 3 Subfamily A Member 4 (CYP3A4) small molecule antagonists: luciferase reporter qHTS assay (AID 1671201). Note: nearly all actives have a fitted effect of over 50% in size. Note: potency is the fitted concentration of half-maximal effect. The settings on record: P450-Glo CYP3A4 enzyme, luciferin luminescence, 1 h; series mostly up to 115 µM. In short, it runs like this: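 Enzyme and proluciferin substrate are mixed with test chemicals for 10 min, then NADPH regeneration system drives turnover for 1 h at room temperature. A detection reagent halts the reaction; luminescence after 20 min gives relative activity.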
Sequence of Cytochrome P450 3A4 (Homo sapiens) (P08684 whole entry, looked up): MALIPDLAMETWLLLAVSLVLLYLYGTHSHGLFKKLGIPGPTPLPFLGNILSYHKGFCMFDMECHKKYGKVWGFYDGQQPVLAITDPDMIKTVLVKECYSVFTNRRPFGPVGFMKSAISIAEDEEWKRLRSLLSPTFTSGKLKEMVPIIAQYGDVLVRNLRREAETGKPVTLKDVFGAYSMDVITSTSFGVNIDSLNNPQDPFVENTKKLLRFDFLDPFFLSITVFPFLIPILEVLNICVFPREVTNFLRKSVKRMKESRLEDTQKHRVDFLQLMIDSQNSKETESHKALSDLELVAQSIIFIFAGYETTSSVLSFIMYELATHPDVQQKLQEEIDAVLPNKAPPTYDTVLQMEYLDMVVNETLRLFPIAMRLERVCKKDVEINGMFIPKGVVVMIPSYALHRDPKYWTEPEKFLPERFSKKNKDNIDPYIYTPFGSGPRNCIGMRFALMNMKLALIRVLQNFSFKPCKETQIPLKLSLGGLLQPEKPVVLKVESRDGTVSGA

The target in test [4] is Cytochrome P450 1A2 (Homo sapiens) (UniProt P05177). Nature of the test: Cytochrome P450 Family 1 Subfamily A Member 2 (CYP1A2) small molecule antagonists: luciferase reporter qHTS assay (AID 1671199). Note: nearly all actives have a fitted effect of over 50% in size. Note: potency is the fitted concentration of half-maximal effect. The conditions noted are these: P450-Glo CYP1A2 enzyme, luciferin luminescence, 1 h; series mostly up to 53 µM. In short, it runs like this:
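Compounds were incubated with CYP1A2 and a luminogenic proluciferin substrate for 10 min at room temperature before the reaction was started with NADPH regeneration solution. After 1 h, detection reagent was added and light output, proportional to CYP activity, was recorded.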

Test [5] has as its target Cytochrome P450 2C19 (Homo sapiens) (UniProt P33261). As to the kind of experiment: Cytochrome P450 Family 2 Subfamily C Member 19 (CYP2C19) small molecule antagonists: luciferase reporter qHTS assay (AID 1671197). Note: nearly all actives have a fitted effect of over 65% in size. The settings on record: P450-Glo CYP2C19 enzyme, luciferin luminescence, 1 h; series mostly up to 115 µM. In short, it runs like this:
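Inhibition of CYP2C19 was scored from loss of luminescence in a P450-Glo proluciferin substrate assay, NADPH-started and run 1 h at 37C, with ketoconazole as positive control.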

Sequence of Voltage-gated inwardly rectifying potassium channel KCNH2 (Homo sapiens) (Q12809 whole entry, looked up): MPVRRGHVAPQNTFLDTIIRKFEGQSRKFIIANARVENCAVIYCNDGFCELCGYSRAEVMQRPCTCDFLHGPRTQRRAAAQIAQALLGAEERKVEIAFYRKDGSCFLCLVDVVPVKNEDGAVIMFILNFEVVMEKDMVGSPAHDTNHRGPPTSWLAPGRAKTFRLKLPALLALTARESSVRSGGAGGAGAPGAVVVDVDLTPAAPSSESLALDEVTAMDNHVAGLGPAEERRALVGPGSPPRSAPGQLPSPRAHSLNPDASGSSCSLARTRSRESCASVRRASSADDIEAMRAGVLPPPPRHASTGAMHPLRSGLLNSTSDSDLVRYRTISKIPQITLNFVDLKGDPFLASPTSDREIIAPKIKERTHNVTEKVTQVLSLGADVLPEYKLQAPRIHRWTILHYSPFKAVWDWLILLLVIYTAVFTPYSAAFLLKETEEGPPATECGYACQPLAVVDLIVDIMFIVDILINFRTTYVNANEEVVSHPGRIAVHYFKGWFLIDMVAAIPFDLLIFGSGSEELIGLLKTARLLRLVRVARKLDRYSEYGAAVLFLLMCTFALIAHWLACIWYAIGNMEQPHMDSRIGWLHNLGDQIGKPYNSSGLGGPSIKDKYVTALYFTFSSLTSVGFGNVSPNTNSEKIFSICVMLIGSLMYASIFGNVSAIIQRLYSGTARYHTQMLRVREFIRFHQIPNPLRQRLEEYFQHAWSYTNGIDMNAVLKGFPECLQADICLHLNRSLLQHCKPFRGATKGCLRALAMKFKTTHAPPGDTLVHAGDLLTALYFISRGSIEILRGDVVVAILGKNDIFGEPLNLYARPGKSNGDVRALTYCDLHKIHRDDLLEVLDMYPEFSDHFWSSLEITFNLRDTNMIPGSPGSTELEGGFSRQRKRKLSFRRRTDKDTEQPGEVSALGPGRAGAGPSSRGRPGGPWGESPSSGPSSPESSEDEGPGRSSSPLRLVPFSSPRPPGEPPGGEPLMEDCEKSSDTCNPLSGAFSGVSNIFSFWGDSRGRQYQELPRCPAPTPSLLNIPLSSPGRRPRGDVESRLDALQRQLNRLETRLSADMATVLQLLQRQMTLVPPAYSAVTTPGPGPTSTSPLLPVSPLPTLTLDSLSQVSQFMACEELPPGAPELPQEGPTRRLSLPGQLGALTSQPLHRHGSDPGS
Sequence of Cytochrome P450 1A2 (Homo sapiens) (P05177 whole entry, looked up): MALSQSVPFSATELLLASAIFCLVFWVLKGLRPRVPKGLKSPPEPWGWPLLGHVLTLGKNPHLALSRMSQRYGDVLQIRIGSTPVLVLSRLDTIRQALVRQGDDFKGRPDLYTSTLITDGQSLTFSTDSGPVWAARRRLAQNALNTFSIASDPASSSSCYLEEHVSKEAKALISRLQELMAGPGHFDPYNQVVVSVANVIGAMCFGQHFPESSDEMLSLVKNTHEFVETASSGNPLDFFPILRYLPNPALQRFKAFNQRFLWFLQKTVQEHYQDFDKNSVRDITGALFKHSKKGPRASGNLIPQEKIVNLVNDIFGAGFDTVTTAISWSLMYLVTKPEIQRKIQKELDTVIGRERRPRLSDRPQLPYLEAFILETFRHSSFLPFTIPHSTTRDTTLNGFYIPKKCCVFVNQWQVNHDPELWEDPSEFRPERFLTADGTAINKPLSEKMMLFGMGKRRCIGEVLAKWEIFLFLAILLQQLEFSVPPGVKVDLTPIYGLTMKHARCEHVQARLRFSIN
Sequence of Cytochrome P450 2C19 (Homo sapiens) (P33261 whole entry, looked up): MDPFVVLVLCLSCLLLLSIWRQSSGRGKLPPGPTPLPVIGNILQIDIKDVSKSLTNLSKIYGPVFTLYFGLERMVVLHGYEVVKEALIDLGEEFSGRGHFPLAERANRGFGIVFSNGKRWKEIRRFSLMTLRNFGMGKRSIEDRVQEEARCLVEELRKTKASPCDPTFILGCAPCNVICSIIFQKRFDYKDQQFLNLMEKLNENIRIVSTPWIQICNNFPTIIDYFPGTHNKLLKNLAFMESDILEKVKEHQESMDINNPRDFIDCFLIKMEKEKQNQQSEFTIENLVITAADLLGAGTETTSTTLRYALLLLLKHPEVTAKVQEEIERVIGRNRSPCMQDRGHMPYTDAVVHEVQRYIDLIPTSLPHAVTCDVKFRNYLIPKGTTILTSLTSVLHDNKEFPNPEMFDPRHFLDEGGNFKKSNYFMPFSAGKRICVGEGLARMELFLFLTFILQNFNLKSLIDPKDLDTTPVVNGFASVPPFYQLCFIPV

As to `CCCC1CCC(=O)O1` (stereo not given), the Potency entry in test [1], in test [2] and in test [3] was “inactive” in each case.
On to `CCN(O)CC`, for which the Potency result in test [1], in test [4] and in test [2] was “inactive” throughout.
For `CCCCC(CC)COC(=O)COc1cc(Cl)c(Cl)cc1Cl` (stereo not given), the Potency in test [1] was 8.94 µM (active); in test [4], 15.9 µM (active); in test [3] it was 6.33 µM (active). Further, the Potency entry in test [2] is “inactive”.
For the compound `CC(C)C[C@H](NC(=O)OCC1c2ccccc2-c2ccccc21)C(=O)O`, the Potency entry in test [2] was “inactive”.
As for `CCCOc1ccc2c(c1)CC[C@@H]1[C@@H]2CC[C@]2(C)C(OC)CC[C@@H]12` (stereo not given in full), the Potency in test [1] was 34.7 µM (active). For the same compound, the Potency result in test [2] and in test [3] was “inactive” in each case.
Regarding `O=C1N(c2ccccc2)c2ccccc2C1(Cc1ccncc1)Cc1ccncc1`, the Potency entry in test [4] and in test [2] was “inactive” each time.
Turning to `O=C1C=CC(=O)O1`, the Potency result in test [5], in test [4], in test [2] and in test [3] was “inactive” in each case.
Regarding `C=CCc1cc(OC)c(O)c(C(=O)NCCO)c1`, the Potency entry in test [2] and in test [3] was “inactive” each time.
Turning to `CCCS(=O)c1ccc2nc(NC(=O)OC)[nH]c2c1` (stereo not given), the Potency result in test [1], in test [2] and in test [3] was “inactive” throughout.
Consider `CCOC(=O)C(Br)c1ccccc1` (stereo not given), for which, in test [1], the Potency is 79.6 µM (active). The Potency entry in test [2] and in test [3] was “inactive” in each case.
On to `COc1cc(N)c(Cl)cc1C(=O)NC1CCN(Cc2ccccc2)CC1`, for which the Potency entry in test [1] and in test [4] was “inactive” each time. Moreover, the figures for the Potency in test [2] and in test [3] were 16.9 µM (active) and 1.55 µM (active), respectively.
As to `CC(C)=CCCC(C)CCOC=O` (stereo not given), the Potency in test [1] was 71 µM (active); in test [3], 35.6 µM (active). In test [2], the Potency entry is “inactive”.
